# Records with an inconclusive call do not appear. Where a call stands in place of a potency, no number is given. Calls of active or inactive are those of the source. The call rests on the fitted dose curve; in most records, active means well fitted curve in the direction sought with a large enough effect; inconclusive means small, poorly fitted or top-dose-only effect, or another doubt; inactive means no such curve, though single readings can be large; an effect the other way counts as inactive or inconclusive.
# What was measured:
# [1] = qHTS to identify inhibitors of the type 1 interferon - major histocompatibility complex class I in skeletal muscle: primary screen against the NCATS LOPAC collection (AID 1347405);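 further: lytic HiBiT luminescence reporting HLA-B protein level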; further: potency means the concentration at half of the fitted maximal effect
# Procedure, shortened: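 Immortalized human C25cl48 myoblasts with HiBiT knocked into endogenous HLA-B*08:01 were stimulated with 4.0 ng/ml IFN-beta and given compounds in a 7-point, 1:4.3 titration from 46 uM final; after 24 hrs, lytic HiBiT luminescence was read.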
# [2] = qHTS for inhibitors of adenylyl cyclases using a fission yeast platform: a pilot screen against the NCATS LOPAC library (AID 1347410)
# Procedure, shortened: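 Inhibition of GNAS-stimulated AC9 activity in S. pombe was inferred from derepression of a PKA-repressed fbp1-GFP reporter, measured as cytometric fluorescence after 18 h at 30C with compounds at up to 57 µM.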
# [3] = Validation qHTS assay for inhibitors of Activation Induced Cytidine Deaminase (AID): UDG Counterscreen signal (AID 1347427)
# Procedure, shortened: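 Counterscreen read of UDG activity (2 U/mL, 4/3x) in the FRET deamination format with AID (1 uM, 4/3x), DJC20/DJC23 substrates (250 nM, 4x), 4 h at room temperature. NaOH stop, fluorescence at 560 ex/665 em.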
# [4] = biological target: Single-stranded DNA cytosine deaminase (Homo sapiens) (UniProt Q9GZX7); experiment: Validation qHTS assay for inhibitors of Activation Induced Cytidine Deaminase (AID): AID signal (AID 1347429)
# Sequence of Single-stranded DNA cytosine deaminase (Homo sapiens) (Q9GZX7 whole entry, looked up): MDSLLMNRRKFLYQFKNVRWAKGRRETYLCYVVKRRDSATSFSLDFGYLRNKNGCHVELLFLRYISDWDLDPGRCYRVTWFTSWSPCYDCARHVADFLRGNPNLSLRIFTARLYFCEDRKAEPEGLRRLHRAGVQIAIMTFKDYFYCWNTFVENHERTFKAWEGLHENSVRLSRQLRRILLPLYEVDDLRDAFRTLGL
# Procedure, shortened: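 AID and UDG were combined and compounds added at final up to 114 uM, then DJC20/DJC23 FRET substrate was added for 4 hr at room temperature. NaOH was then added for 30 min before fluorescence was read at 540/590 nm.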
# [5] = biological target: Calcium and integrin-binding protein 1 (Homo sapiens) (UniProt Q99828); experiment: Validation qHTS for Identification of Calcium Integrin Binding protein 1 (CIB1) Competitor (AID 1508618)
# Sequence of Calcium and integrin-binding protein 1 (Homo sapiens) (Q99828 whole entry, looked up): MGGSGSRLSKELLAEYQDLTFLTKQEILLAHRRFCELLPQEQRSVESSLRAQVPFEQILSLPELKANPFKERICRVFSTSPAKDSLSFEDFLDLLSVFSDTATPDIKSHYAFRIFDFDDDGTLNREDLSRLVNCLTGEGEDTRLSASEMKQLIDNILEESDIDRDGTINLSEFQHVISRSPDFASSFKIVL
# Procedure, shortened: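 CIB1-GST (1 uM final) in 5 mM HEPES pH 7.4, 125 mM NaCl, 5 mM CaCl2, 0.01% Tween20 was preincubated 15 min at room temperature with compound (up to 114 uM), then FITC-alphaIIb peptide (100 nM) added for 15 min; fluorescence polarization read.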
# [6] = Primary qHTS for inhibitors of La Crosse Virus (LACV) - induced cell death in SH-SY5Y cells (AID 1508616); further: potency means the concentration at half of the fitted maximal effect
# Procedure, shortened: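 Luminescent ATP readout (ATPLite 1step, 5 min room temperature) measured rescue from LACV-induced death after 6 days of infection at 0.01 MOI; normalized to infected DMSO wells and uninfected DMSO wells.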
# [7] = Counterscreen qHTS for small molecule stabilizers of the endoplasmic reticulum resident proteome: GLuc-NoTag assay (AID 1508627);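 further: SH-SY5Y cells given compound then 100 nM thapsigargin to empty ER calcium; series mostly up to about 76 µM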
# Procedure, shortened: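 Luminescence of Gaussia luciferase secreted into the medium (coelenterazine, 0.07x final, unlysed cells) was the read-out. Human SH-SY5Y neuroblastoma cells constitutively secreting untagged GLuc received compound for 19 h, then 100 nM thapsigargin for 4 h.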
# [8] = qHTS to identify inhibitors of the type 1 interferon - major histocompatibility complex class I in skeletal muscle: primary screen against the NCATS Pharmaceutical Collection (AID 1347407);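 further: luminescence of HiBiT knocked into endogenous HLA-B as interferon-induced MHC class I level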
# Procedure, shortened: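 A qHTS format is used: 8-point, 1:5 compound series with 46 uM top final concentration, applied alongside 4 ng/ml IFN-beta to HLA-B*08:01-HiBiT knock-in myoblasts. Luminescence is measured after 24 h treatment.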
# [9] = biological target: Protein phosphatase 1D (Homo sapiens) (UniProt O15297); experiment: RapidFire Mass Spectrometry qHTS Assay for Modulators of WT P53-Induced Phosphatase 1 (WIP1) (AID 1347424);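 further: amount of dephosphorylated VEPPL-S-QETFS peptide product formed by WIP1; potency means the concentration at half of the fitted maximal effect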
# Sequence of Protein phosphatase 1D (Homo sapiens) (O15297 whole entry, looked up): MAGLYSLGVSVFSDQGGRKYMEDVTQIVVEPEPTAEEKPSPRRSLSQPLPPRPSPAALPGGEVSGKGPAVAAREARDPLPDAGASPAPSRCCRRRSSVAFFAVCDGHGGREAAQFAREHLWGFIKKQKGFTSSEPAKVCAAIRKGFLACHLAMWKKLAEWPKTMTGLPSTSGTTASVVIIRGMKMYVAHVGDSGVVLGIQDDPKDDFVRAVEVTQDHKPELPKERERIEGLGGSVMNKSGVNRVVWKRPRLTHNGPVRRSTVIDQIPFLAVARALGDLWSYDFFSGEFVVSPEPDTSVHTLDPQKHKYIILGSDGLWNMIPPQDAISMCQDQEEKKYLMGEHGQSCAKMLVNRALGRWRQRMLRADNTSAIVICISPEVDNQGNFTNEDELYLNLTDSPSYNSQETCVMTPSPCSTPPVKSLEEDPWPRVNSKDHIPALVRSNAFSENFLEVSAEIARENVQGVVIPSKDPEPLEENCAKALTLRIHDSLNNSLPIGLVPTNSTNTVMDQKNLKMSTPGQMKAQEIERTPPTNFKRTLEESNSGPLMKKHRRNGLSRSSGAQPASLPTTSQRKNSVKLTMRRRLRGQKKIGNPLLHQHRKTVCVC
# Procedure, shortened: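 10 nM WIP1 + cpd, 1 h RT; + 2 uM VEPPL-pS-QETFS, 5 min RT; stop 0.5% formic acid; labelled product standard 1 uM; RapidFire MS. Buffer 50 mM Tris pH 7.5, 30 mM MgCl2, 1 mM TCEP.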
# [10] = biological target: Calcium and integrin-binding protein 1 (Homo sapiens) (UniProt Q99828); experiment: Primary qHTS for Identification of Calcium Integrin Binding Protein 1 (CIB1) Competitor (AID 1508620); further: potency means the concentration at half of the fitted maximal effect
# Procedure, shortened: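 CIB1-GST (1 uM final) and compound incubated 15 min at room temperature before adding FITC-alphaIIb peptide tracer (100 nM final). Competition for binding read by fluorescence polarization (ex 480, em 540) after another 15 min at room temperature.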
structure (smiles),measurement,setting,value
COc1ccc(CNC(=O)/C=C/c2ccc3[nH]cc(CCN(C)C)c3c2)cc1,Potency,[1],inactive
same,outcome,[2],inactive
same,Potency,[3],inactive
same,Potency,[4],inactive
same,Potency,[5],inactive
CC1(C(=O)O)C2CCC(O2)C1(C)C(=O)O (stereo not drawn),Potency,[1],12.6 µM (active)
same,outcome,[2],inactive
same,Potency,[3],inactive
same,Potency,[4],inactive
same,Potency,[5],inactive
CN1CCC(c2c[nH]c3ccc(O)cc23)CC1,Potency,[1],inactive
same,outcome,[2],inactive
same,Potency,[3],inactive
same,Potency,[4],inactive
same,Potency,[5],inactive
NNC(N)=O,Potency,[1],inactive
same,outcome,[2],inactive
same,Potency,[3],inactive
same,Potency,[6],inactive
same,Potency,[5],inactive
CCCN1CCc2cc(O)cc3c2[C@H]1Cc1ccc(O)c(O)c1-3,Potency,[1],inactive
same,outcome,[2],inactive
same,Potency,[3],inactive
same,Potency,[4],inactive
same,Potency,[6],2 µM (active)
same,Potency,[5],inactive
CC(N)Cc1c[nH]c2ccc(OCc3cccs3)cc12 (stereo not drawn),Potency,[1],inactive
same,outcome,[2],inactive
same,Potency,[3],inactive
same,Potency,[4],inactive
same,Potency,[5],inactive
N#C/C(=C/c1ccc(O)c(O)c1)C(N)=S,Potency,[1],inactive
same,outcome,[2],inactive
same,Potency,[3],inactive
same,Potency,[4],inactive
same,Potency,[6],inactive
same,Potency,[5],inactive
same,outcome,[7],inactive
CCn1cnc2c(Nc3cccc(Cl)c3)nc(N[C@@H]3CCCC[C@@H]3N)nc21,Potency,[1],2.51 µM (active)
same,outcome,[2],inactive
same,Potency,[3],inactive
same,Potency,[4],inactive
same,Potency,[5],inactive
Cc1cc([C@@H]2CCCN2C)on1,Potency,[1],inactive
same,outcome,[2],inactive
same,Potency,[3],inactive
same,Potency,[5],inactive
Nc1cc2c(ncn2CCOCP(=O)(O)O)c(=O)[nH]1,Potency,[1],inactive
same,outcome,[2],inactive
same,Potency,[5],inactive
c1ccc2c(c1)[I+]c1ccccc1-2,Potency,[1],8.91 µM (active)
same,Potency,[4],inactive
same,Potency,[5],inactive
CC(=O)NBr,Potency,[1],inactive
same,outcome,[2],inactive
same,Potency,[3],inactive
same,Potency,[5],inactive
CO[C@H]1CC=C2CCN3CCC4=C(CC(=O)OC4)[C@]23C1,Potency,[1],inactive
same,outcome,[2],inactive
same,Potency,[3],inactive
same,Potency,[6],inactive
same,Potency,[5],inactive
Clc1ccc(N2CC3CCC(C2)N3)nn1,Potency,[1],inactive
same,outcome,[2],inactive
same,Potency,[3],inactive
same,Potency,[6],inactive
same,Potency,[5],inactive
same,outcome,[7],inactive
CC(N)Cc1c[nH]c2ccc(O)cc12 (stereo not drawn),Potency,[1],inactive
same,outcome,[2],inactive
same,Potency,[3],inactive
same,Potency,[6],inactive
same,Potency,[5],inactive
C[C@H]1C2Cc3ccc(O)cc3[C@@]1(C)CCN2CC1CC1,Potency,[1],inactive
same,outcome,[2],inactive
same,Potency,[5],inactive
NC(=O)c1cc(N2CC2)c([N+](=O)[O-])cc1[N+](=O)[O-],Potency,[1],inactive
same,outcome,[2],inactive
same,Potency,[3],inactive
same,Potency,[5],inactive
CCCN(CCC)[C@H]1CCc2c(F)ccc(O)c2C1,Potency,[1],inactive
same,outcome,[2],inactive
same,Potency,[3],inactive
same,Potency,[5],inactive
O=C(NC1CN2CCC1CC2)c1cc2ccoc2cn1 (stereo not drawn),Potency,[1],inactive
same,outcome,[2],inactive
same,Potency,[5],inactive
C[N+](C)(C)CCOC(=O)CBr,Potency,[1],inactive
same,outcome,[2],inactive
same,Potency,[3],inactive
same,Potency,[6],inactive
same,Potency,[5],inactive
C[CH2][Hg][S]c1ccccc1C(=O)O,outcome,[8],inactive
same,Potency,[9],35.5 µM (active)
same,Potency,[10],22.4 µM (active)
N=C(N)c1ccc(CS(=O)(=O)F)cc1,Potency,[1],inactive
same,outcome,[2],inactive
same,Potency,[3],inactive
same,Potency,[6],inactive
same,Potency,[5],inactive
CCCN1CCc2cccc3c2[C@H]1Cc1ccc(O)c(O)c1-3,Potency,[1],inactive
same,outcome,[2],inactive
same,Potency,[3],inactive
same,Potency,[5],inactive
CCNC(=O)[C@H]1O[C@@H](n2cnc3c(N)ncnc32)[C@H](O)[C@@H]1O,Potency,[1],inactive
same,outcome,[2],inactive
same,Potency,[3],inactive
same,Potency,[5],inactive
Nc1ccc(CCN2CCN(c3cccc(C(F)(F)F)c3)CC2)cc1,Potency,[1],inactive
same,outcome,[2],inactive
same,Potency,[3],inactive
same,Potency,[5],inactive
same,outcome,[7],inactive

# Source: PubChem BioAssay (NCATS)
